The list is not random: actives were taken first. Their share in the collection is about 12%.
PLK1 PBD inh: qHTS for Inhibitors of PLK1-PDB (polo-like kinase 1 - polo-box domain): Primary Screen | Plk1 PBD binding of FITC phosphopeptide, fluorescence polarization | AID 720504, 2013 | 2.8% of 360,000 active | Potency, µM, inactives show max response, negative = inhibition, hits mostly inhibitors; note: series mostly up to about 57 µM; % is set by controls: 0 for no effect and ±100 for the full control effect; nearly all actives have a fitted effect of over 65% in size
BAZ2B block: qHTS Assay for Inhibitors of BAZ2B | AlphaScreen BAZ2B-H3K14Ac peptide displacement | Potency, µM (titrated, usually from 114 µM), inactives show at the highest dose activity change, negative = inhibition, actives largely listed as inhibitors | 4.4% of 360,000 active; note: % is set by controls: 0 for no effect and ±100 for the full control effect; nearly all actives have a fitted effect of over 60% in size
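AlphaScreen displacement of biotin-H3(5-23)K14Ac peptide (50 nM final) from BAZ2B (50 nM final) in PBS pH 7.4, 0.01% Tween-20; complex preformed 30 min RT, then compounds (top 110 uM) 30 min RT, beads 20 min dark.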
Sfp PPTase inh: qHTS Assay for Inhibitors of Bacillus subtilis Sfp phosphopantetheinyl transferase (PPTase). 4'-phosphopantetheinyl transferase ffp (Bacillus subtilis), Q9F4F7. 3.5% of 310,000 active. AID 1490, 2009. Biochemical Sfp PPTase activity, qHTS. Potency, µM, for inactives: largest response in the series, negative = inhibition, usual class: inhibitors;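 note: the enzyme is Sfp with the accession as filed and its product quenches rhodamine fluorescence; 0% = enzyme reaction without inhibitor and -100% = no enzyme wells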
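Buffer: 50 mM Hepes-Na pH 7.6, 10 mM MgCl2, 0.01% Nonidet P-40, 0.01% BSA. Enzyme 15 nM, pre-exposed to compound 15 min; substrates then added and fluorescence change tracked over 30 min.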
G9a block: qHTS Assay for Inhibitors of Histone Lysine Methyltransferase G9a | G9a H3K9 monomethylation, AlphaScreen, 2 h | 8.8% of 350,000 active | AID 504332, 2011 | Potency, µM (titrated, usually from 102 µM), for the others: top-dose activity, negative = inhibition, usual class: inhibitors | Histone-lysine N-methyltransferase EHMT2 (Homo sapiens), Q96KQ7; note: % is set by controls: 0 for no effect and ±100 for the full control effect; nearly all actives have a fitted effect of over 75% in size
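Readings reflect AlphaScreen signal from monomethyl-H3K9 antibody detection. HMT at 20 nM; substrate b-H3K9 500 nM; cofactor SAM 20 uM; 2 h RT reaction; compounds tested as titrations in qHTS with 15 min preincubation.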
HP1b chromo inh: HTS for Inhibitors of HP1-beta Chromodomain Interactions with Methylated Histone Tails; 0.56% of 390,000 active; Potency, µM (top dose mostly 114 µM), without a hit: at the highest dose activity change, negative = inhibition, most hits filed as inhibitors; Chromobox protein homolog 1 (Homo sapiens), P83916; AID 540317, 2011; AlphaScreen HP1-beta / biotin-H3K9me3 peptide binding; note: nearly all actives have a fitted effect of over 70% in size
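Compound inhibition of the preformed complex between 50 nM HP1-beta and 50 nM biotinylated H3K9me3 peptide was read by AlphaScreen. Buffer was PBS pH 7.4 with 0.01% Tween-20. Incubations ran 30 min at room temperature, with 10 ug/mL donor/acceptor beads.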
JMJD2A Tudor: qHTS Assay for Inhibitors of JMJD2A-Tudor Domain; Lysine-specific demethylase 4A (Homo sapiens), O75164; AlphaScreen JMJD2A-Tudor / H3K4me3 peptide binding; Potency, µM (series often up to 114 µM), for inactives: top-dose activity change, negative = inhibition, hits mostly inhibitors; 4.4% of 390,000 active; AID 504339, 2011; note: % is set by controls: 0 for no effect and ±100 for the full control effect; nearly all actives have a fitted effect of over 50% in size
Target sequence (O75164 whole entry, looked up, the tested form may be a part): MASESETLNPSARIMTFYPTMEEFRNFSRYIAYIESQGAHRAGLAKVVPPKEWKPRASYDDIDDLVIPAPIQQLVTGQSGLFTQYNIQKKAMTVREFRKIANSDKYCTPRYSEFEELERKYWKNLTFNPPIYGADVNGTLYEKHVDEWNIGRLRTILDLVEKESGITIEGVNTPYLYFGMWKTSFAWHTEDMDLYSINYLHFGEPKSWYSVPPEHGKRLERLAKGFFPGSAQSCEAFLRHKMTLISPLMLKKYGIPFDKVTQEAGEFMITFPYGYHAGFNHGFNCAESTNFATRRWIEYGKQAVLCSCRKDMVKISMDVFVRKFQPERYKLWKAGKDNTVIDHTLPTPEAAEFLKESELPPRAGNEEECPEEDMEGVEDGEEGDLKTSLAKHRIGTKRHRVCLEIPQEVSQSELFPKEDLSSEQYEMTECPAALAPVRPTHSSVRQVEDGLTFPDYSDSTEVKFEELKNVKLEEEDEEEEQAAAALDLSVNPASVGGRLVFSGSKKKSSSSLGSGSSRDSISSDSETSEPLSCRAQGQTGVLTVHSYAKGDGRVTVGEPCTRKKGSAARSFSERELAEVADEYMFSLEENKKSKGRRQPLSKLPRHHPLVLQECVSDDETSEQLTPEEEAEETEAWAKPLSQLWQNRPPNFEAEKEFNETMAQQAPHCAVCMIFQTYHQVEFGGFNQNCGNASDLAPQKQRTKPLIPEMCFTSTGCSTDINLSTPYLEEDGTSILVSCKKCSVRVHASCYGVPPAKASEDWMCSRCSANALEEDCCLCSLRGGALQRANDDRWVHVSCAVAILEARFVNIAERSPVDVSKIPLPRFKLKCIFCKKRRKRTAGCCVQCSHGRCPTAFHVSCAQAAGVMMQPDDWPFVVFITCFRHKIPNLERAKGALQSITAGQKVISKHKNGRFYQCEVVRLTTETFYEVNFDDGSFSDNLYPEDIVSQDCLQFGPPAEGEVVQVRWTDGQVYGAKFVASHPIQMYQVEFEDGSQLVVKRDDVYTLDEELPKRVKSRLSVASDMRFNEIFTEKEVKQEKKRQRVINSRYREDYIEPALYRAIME
The depositor's hits bear a star; ? = inconclusive; nt = no result shown; [ ] = dose if it differs, or a comment. Calls come from the whole dose curve; as a rule, active = well fitted curve in the direction sought with a large enough effect; inconclusive = small, poorly fitted or top-dose-only effect, or another doubt; inactive = no such curve, though single readings can be large; an effect the other way counts as inactive or inconclusive. Potency is the fitted concentration of half-maximal effect.

SMILES	PLK1 PBD inh	BAZ2B block	Sfp PPTase inh	G9a block	HP1b chromo inh	JMJD2A Tudor
COc1cc(OC)c(NC(=O)C(NS(=O)(=O)c2cccc3nsnc23)c2ccccc2)cc1Cl (stereo not given)	nt	nt	nt	?	10%	?
CCOc1ccc(/C=C2\SC(=S)N(NS(=O)(=O)c3ccc(C)cc3)C2=O)cc1OC	?	?	-22%	?	-10%	?
COc1ccc(OC)c(CCNC(=O)CCc2nnc3ccc(N4CCCCC4)nn23)c1	2%	-35%	8%	-16%	17%	-15%
Cc1c(C(=O)N/N=C/C(C)C)[nH]c2ccc([N+](=O)[O-])cc12	-4%	-35%	3%	24%[59 µM]	8%	-20%
COC(=O)c1c[nH]n2c(=O)c(Cl)c(C)nc12	-3%	-6%	20%	-10%	13%	-26%
O=C(NCCc1ccc(Cl)cc1)Nc1ccc(F)cc1	24µM*	-5%	17%	26%	-16%	-17%[11.4 µM]
O=C(O)c1ccc(-n2c(-c3ccccc3)n[nH]c2=S)cc1	-7%	-3%	79µM*	?	34%	28µM*
CN(C)c1ccc(/C=C/c2cc[n+](C)cc2)cc1	29%	?	3%	10µM*	-27%	-20%
O=S(=O)(c1ccccc1)N1CCN(C2CCN(Cc3ccccc3)CC2)CC1	-10%	1%	8%	-1%	1%	-6%
CCc1ccccc1NC(=O)Cn1cc(S(=O)(=O)N2CCCC2)c(S(=O)(=O)N2CCCC2)c1	nt	5%[57.1 µM]	nt	-2%[59 µM]	11%	-11%
CN(C)c1ncnc2ccc(-c3cccc(C#N)c3)cc12	nt	nt	11%	-8%[0.501 µM]	nt	nt
O=S(=O)(c1ccccc1)c1nc(-c2ccccc2Cl)oc1N1CCCCCC1	nt	-35%	nt	?	-1%	-29%
COC1C=CO[C@@]2(C)Oc3c(C)c(O)c4c(O)c(c5c(nc6cc(C)ccn65)c4c3C2=O)NC(=O)/C(C)=C\C=CC(C)C(O)[C@@H](C)C(O)C(C)[C@@H](OC(C)=O)C1C (stereo not given in full)	nt	nt	13%	?	nt	nt
Cc1ccccc1Nc1nc(C#N)nc(NC2CCCC2)n1	nt	nt	nt	nt	nt	3%
CCCCn1c(-c2ccco2)n[nH]c1=S	?	-4%	-69%	5µM*	?	3.2µM*
CCCCn1c(SCc2ccc(Cl)cc2)nc2c1c(=O)[nH]c(=O)n2C	21µM*	14%	?	?	-16%	?
C[C@H]1Cc2c(COc3ccccc3)nc3c(c2CO1)CN(S(=O)(=O)c1ccc(C#N)cc1)CC3	nt	nt	8%	nt	nt	nt
COc1ccc(/C=C/C(=O)OCC(=O)NCCC2=CCCCC2)cc1	1%	10%	-11%	-1%	32%	7%
O=C(O)c1cccc(Nc2ncnc3sccc23)c1	-15%	-14%	-16%	40µM*	33%	-6%
COc1cc(/C=C(\C(=O)O)c2ccc(S(=O)(=O)N3CCCC3)s2)cc(OC)c1	-6%	-39%	nt	50µM*	11%	-16%
Cc1c(F)cccc1NC(=O)CCCCCC1NC(=O)NC1C (stereo not given)	-4%	1µM*	-14%	0.71µM*	?	0.89µM*
CCc1nnc(NS(=O)(=O)c2ccc(NC(=S)NC(=O)c3cccnc3)cc2)s1	-18%	2%	-2%	nt	48%	9%
Nc1nc(=S)c2[nH]cnc2[nH]1	-6%	-36%	-92%	2.2µM*	5%	5.6µM*
O=C(OCc1ccco1)c1ccc(S(=O)(=O)N2CCCCC2)cc1	-27%	50µM*	22µM*	?	-3%	79µM*
Clc1cccc(C2Nc3cccc4cccc(c34)N2)c1Cl	-5%	40µM*	0%	24%[0.501 µM]	?	50µM*
SMILES	PLK1 PBD inh	BAZ2B block	Sfp PPTase inh	G9a block	HP1b chromo inh	JMJD2A Tudor
COc1cc(C2C(C(=O)c3ccc(C)o3)=C(O)C(=O)N2CCCn2ccnc2)cc(OC)c1OC (stereo not given)	-8%	?	-2%	nt	4%	-3%
CCOC(=O)C1CCN(C2=NC(=O)/C(=C/c3ccc(O)cc3)S2)CC1	?	-21%	?	40µM*	-23%	-5%
C(=N\N1CCN(C2c3ccccc3-c3ccccc32)CC1)/c1ccncc1	1%	35µM*	2%	?	?	45µM*
CCOC(=O)N1CCN(S(=O)(=O)c2ccc(C(=O)NNc3nc4cc(C)cc(C)c4s3)cc2)CC1	-5%	?	-1%	50µM*	-12%	?
CCc1nc2cc(NC(=O)C3(C)CCCN(C(C)=O)C3)ccc2o1 (stereo not given)	-11%	nt	nt	nt	nt	nt
CN(C)CCNc1ncnc2c1sc1nc(-c3ccccc3)c3c(c12)CCCC3	11%	?	35µM*	?	-21%	?
CSc1ccc(CCNc2ncnc3onc(-c4ccc(Cl)cc4)c23)cc1	nt	16%[57.1 µM]	nt	2%[59 µM]	35%	-12%
CCOc1ccccc1/C=C/c1nc2ccccc2[nH]c1=O	3.8µM*	0%	-2%	nt	31%	?
CCOc1ccc(N2C(=O)CC(NCCNc3ccc([N+](=O)[O-])cn3)C2=O)cc1 (stereo not given)	-10%	-20%	7%	3.2µM*	41%	-24%
CCOc1cc(C2C3=C(CC(C)(C)CC3=O)OC3=C2C(=O)CC(C)(C)C3)cc([N+](=O)[O-])c1O	34µM*	?	19%	?	17%	-5%
COc1ccc(-c2c(C#Cc3ccsc3)c3ccccc3n2C)cc1	?	?	-14%	32µM*	38%	-14%
O=C(c1ccc(Cl)cc1)N1CCN(c2ccc(F)cc2)CC1	0%	6%	-6%	10%[59 µM]	28%	-11%
O=C(NCc1ccco1)/C(=C\c1ccco1)NC(=O)c1ccc(Br)o1	1%	-29%	89µM*	-12%[12.7 µM]	27%	2%
COc1ccc(N2CCN(C(=O)c3ccc(CNS(=O)(=O)c4cccc(OC)c4)cc3)CC2)cc1	0%	?	21%	?	-18%	?
COc1ccccc1OCC(=O)Nc1sc2c(c1C(N)=O)CCC2	-18%	nt	nt	nt	11%	?
O=C(CCCn1c2ccccc2c(=O)c2ccccc21)Nc1cccc(Cl)c1	nt	56%	nt	101%[59 µM]	110%	58%
Cn1c(-c2cc3c(C(F)(F)F)nn(C)c3s2)n[nH]c1=S	-5%	-35%	?	32µM*	-11%	11µM*
CCOc1ccc(NC(=O)c2nc3nc(C)cc(C(F)F)n3n2)cc1	nt	-17%	nt	5%[59 µM]	12%	-16%
COc1ccc(NC(=O)COc2cccc(-n3cnnn3)c2)cc1	-5%	-10%	11%	25%	10%	-11%
CCCCN1C=CC(=C2C(=O)c3ccccc3C2=O)C=C1	3%	22%	20%	50µM*	41%	-4%
